# Numbering of substitutions follows the chain as printed. Over roughly 24,000 sequences, “enrichment r” has its median near 0.99; the highest 2% begin near 3.7. Shown is part of a subset that was picked to be rich in the highest values.
# T1: UNK ZnF1-3 (human, UniProt Q9C0B0 31-174)
# T1 sequence: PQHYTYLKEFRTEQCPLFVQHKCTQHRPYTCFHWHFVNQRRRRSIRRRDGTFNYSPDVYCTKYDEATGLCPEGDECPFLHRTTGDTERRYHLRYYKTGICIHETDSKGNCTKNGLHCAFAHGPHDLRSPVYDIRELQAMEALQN
# B1: 107960272_107965159_2041_CDS_ENSG00000166266_ENST00000393094|human|control|control (ssRNA)
# RNA: GGGAGUUCUACAGUCCGACGAUCUCUAGCAAGCUUGUUUACAUAAUCCGCUGGCAUACCAACUUCUCUUAGCCACUCUACCAUGUUUUCUUCAAUUUCACUAUCGGCAGAGAUGUCUAAUAUAAGACGUCGUGUCAAAUGAGCCAACAGAGGAUUGAGCAUCA
# B2: chr1:95363480:95363481:-_ENSG00000117519_ENST00000538964|hu_mus|FALSE|FALSE (ssRNA)
# RNA: GGGAGUUCUACAGUCCGACGAUCCGUGCCCUGGCUUCCGUUGUGAAUGACAGGUUCUGUGGGUGCGGCACAGUACUUGGGGUCAUAUACUUGCCGCCCAAGCCCAUACACGCUCAUUCCUUUCUGGGAAGCAACUUUGUUGGUCAACAGAGGAUUGAGCAUCA
# B3: chr12:48362563:48362564:+_ENSG00000134291_ENST00000256686|hu_hu|hu_hu_hu_mus_False|58_98 (ssRNA)
# RNA: GGGAGUUCUACAGUCCGACGAUCUCCGUCAAGCCCUUCAAGCCCCACUUGCGGGGGAAACUGUAAUCACUUUGUAUUUCUAAAAAAAAGAAACGCCAAAAACUUUCCAAAAAGCGGGGGUGGGGUGAGGCGGGAGGGGGAGGUCAACAGAGGAUUGAGCAUCA
# B4: 60821080_60823165_1073_3pUTR_ENSMUSG00000021559_ENSMUST00000077453|mouse|control|control (ssRNA)
# RNA: GGGAGUUCUACAGUCCGACGAUCUUCGACUAAGUGCUUGUUGGGUGUCUUUAGGCUUGAUCCAGGGGUGCUGCAAACUGUCCUGGAUUGUCAUCCUCUUCUUUGGAUCCUUGACCAGCAGUCUUCUGAUGAAAUCUUUGGCAACAACAGAGGAUUGAGCAUCA
# B5: chr1:169302553:169302554:-_ENSMUSG00000026688_ENSMUST00000028005|mus_mus|FALSE|FALSE (ssRNA)
# RNA: GGGAGUUCUACAGUCCGACGAUCAUGCAGGCAGGAGCUUUAGGUAUGAGGCUGAUGCCAGAUAAGUUUUUAUUAUAUUAAAAAAAAAAAAAAAACCAGUGCAACUGGAAAUCAGGGUGAGUCGCUGGAGGUGAGUGAGAGUCGCAACAGAGGAUUGAGCAUCA
# B6: chr5:136386016:136386017:-_ENSMUSG00000051391_ENSMUST00000055808|mus_mus|motif|central (ssRNA)
# RNA: GGGAGUUCUACAGUCCGACGAUCGGGGGUAUUUAACGGUUUCUGUUUUUGUGAUGGGCUGACCUUAAGGGUAAAGAAGAACGGAAAAAAAAAGUAUCCCCCGCAGCCCCCUCCCAAACACCCAUCAACCAAAACGGAACAGGGCAACAGAGGAUUGAGCAUCA
# B7: chr16:94690093:94690094:+_ENSMUSG00000040785_ENSMUST00000117648|mus_hu|mus_mus_mus_hu_True|8_88 (ssRNA)
# RNA: GGGAGUUCUACAGUCCGACGAUCGGGCUGGGAUGACGGACACACAGAUCUUCCCAGAGGGGGAAAAAGUCUUAGUCGAUACUAAUUAAAAAGUGUUAAUGAUUUUUGAAAAUCAGAUUACAUCUAUUUGAAUCAUAAAGCAAACAACAGAGGAUUGAGCAUCA
# B8: chr8:59070621:59070622:+_ENSMUSG00000038206_ENSMUST00000040218|mus_mus|motif|central (ssRNA)
# RNA: GGGAGUUCUACAGUCCGACGAUCAAACAUGAUGAGCAAAUUAAGAAAAGUUCUGUAAAAUUAGUUAGUUCUGAGAUUUCGGAACGGGAAAACAGUGAAACAAAAAAGGGGGGGUGCAGUCAAGCUGGAUUUUACACACAGGCUCAACAGAGGAUUGAGCAUCA
# B9: chr8:59070621:59070622:+_ENSMUSG00000038206_ENSMUST00000040218|mus_mus|FALSE|FALSE (ssRNA)
# RNA: B8 RNA with G80U, G81A, G85U, G86A
# B10: chr1:186721242:186721243:-_ENSMUSG00000026620_ENSMUST00000027929|mus_mus|FALSE|FALSE (ssRNA)
# RNA: GGGAGUUCUACAGUCCGACGAUCAUAAUGAGUAUUAAAAAGAUGUGCCUUUUCUAGUGGCUUUACGUCGCAUACGUCACUAAUUAUGAAAGAAGGCAAAUGACCAGUUACAAAGCUCCACAUGACUGGAAUAAUGAUGUGGAACAACAGAGGAUUGAGCAUCA
# B11: 219445452_219447802_500_3pUTR_ENSG00000144580_ENST00000542068|human|control|control (ssRNA)
# RNA: GGGAGUUCUACAGUCCGACGAUCCUGGAUGUGAUGCUACACAUUGCAGUAAUGCCAGAGCAUUGCAAACUCUGUUAGACUGGUGUGCUGUCAAGGUGGGUGGGUUGAUAGAUGGAUAAAUAUUUACAAUUUCCUGUAAAAGUGCAACAGAGGAUUGAGCAUCA
# B12: chr7:141441981:141441982:+_ENSG00000106028_ENST00000265304|hu_mus|hu_hu_hu_mus_False|1_8 (ssRNA)
# RNA: GGGAGUUCUACAGUCCGACGAUCCUCAUGUCUUACAAACUGACGAAAUACCUGUAACACAGGUCUUCGAAACAUGGCUUCUGUUUUUCUUACAACCUAAUCUUUAGGCUUUUCCUAAAGGAAAGAAUAACCCGAGCAGCCCAGCAACAGAGGAUUGAGCAUCA
# B13: chr11:46405157:46405158:+_ENSG00000110492_ENST00000395566|hu_hu|hu_hu_hu_mus_False|8_78 (ssRNA)
# RNA: GGGAGUUCUACAGUCCGACGAUCCCCUCCCCACUUUGGGCACUUGGUGUGGGCGUGAAGGCAGGGCCGUGAUUGACAGAGCUGACAGGAAGACAAAAGGCACUGGUGGGUUAUAUCUUGGGCCUGUGAGAGGGAGGGGCUCCGCAACAGAGGAUUGAGCAUCA
# B14: 52098632_52100650_1216_3pUTR_ENSG00000128872_ENST00000249700|human|control|control (ssRNA)
# RNA: GGGAGUUCUACAGUCCGACGAUCUACCUUCGGUCUGCUUCAACUCUCUUCUUACGAACCAGGUCAUUAUUCUUUGUGAUGGCAGCUGCCACCCUUGUUCGUGGCCCUUGCUUGGUAAACUGGUAUCCAAACUUGAGGAUCCUUCAACAGAGGAUUGAGCAUCA
# Target: T1, UNK ZnF1-3
# Test: nsRBNS (natural sequence RNA bind-n-seq); RBNS binding buffer (assumed for nsRBNS): 25 mM Tris pH 7.5, 150 mM KCl, 3 mM MgCl2, 0.01% Triton X-100, 500 ug/ml BSA, 20 U/ml SUPERase-In, 4 C; UNK is unkempt and MSI1 is Musashi-1; names of the RNAs are library labels; protein concentration not given here; high values mean tight binding
row,Binder,binding signal
1,B1,0.643 enrichment R
2,B2,0.529 enrichment R
3,B3,1.56 enrichment R
4,B4,0.466 enrichment R
5,B5,7.4 enrichment R
6,B6,0.928 enrichment R
7,B7,1.05 enrichment R
8,B8,9.45 enrichment R
9,B9,7.52 enrichment R
10,B10,0.52 enrichment R
11,B11,1.19 enrichment R
12,B12,0.751 enrichment R
13,B13,2.15 enrichment R
14,B14,0.553 enrichment R

# Source: PMC12136788
